Tests used:
Assay in all cases: DAPPL (digital affinity profiling via proximity ligation, sequencing); 10 mM Tris-HCl pH 7.5, 50 mM NaCl, 1 mM DTT, 4% glycerol, room temperature, 30 min; GST-TFs on glutathione beads, 16-mer random dsDNA library, 0.1% formaldehyde crosslink after washing; high values mean tight binding
FLI1 = target: T1, FLI1 (Homo sapiens, UniProt Q01543 1-452); conditions: protein: recombinant; tags: N-terminal GST; dsDNA, one strand shown
T1 sequence: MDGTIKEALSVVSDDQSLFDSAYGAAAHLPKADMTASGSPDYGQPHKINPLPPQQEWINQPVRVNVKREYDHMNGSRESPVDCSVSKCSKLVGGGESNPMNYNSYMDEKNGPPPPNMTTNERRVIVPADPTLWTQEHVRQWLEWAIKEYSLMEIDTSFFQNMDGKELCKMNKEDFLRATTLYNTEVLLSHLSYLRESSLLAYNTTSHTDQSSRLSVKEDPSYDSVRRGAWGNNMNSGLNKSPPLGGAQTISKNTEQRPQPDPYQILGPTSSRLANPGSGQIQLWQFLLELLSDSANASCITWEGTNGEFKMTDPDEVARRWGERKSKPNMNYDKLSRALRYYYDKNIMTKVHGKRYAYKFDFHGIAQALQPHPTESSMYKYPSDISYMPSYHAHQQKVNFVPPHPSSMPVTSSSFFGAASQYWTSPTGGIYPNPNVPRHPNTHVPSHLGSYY
Method in brief: (§1)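 Pools of DNA-barcoded human transcription factors, expressed in yeast as GST fusions on glutathione beads and combined with a tag-only sample, were incubated with 200 nmole of a 16-mer random double-stranded DNA library. Incubation took 30 min at room temperature in Tris/NaCl/DTT/glycerol buffer and was followed by washing, 0.1% formaldehyde crosslinking, proximity ligation (BsaI/T4 ligase, 1 h, 37 °C), PCR amplification and sequencing on an Illumina NextSeq500. Binding signal is the ratio of a hexamer's read frequency for a factor to its frequency for the tag-only sample.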

ELK1 = target: T2, ELK1 (Homo sapiens, UniProt P19419 1-428); conditions: protein: recombinant; tags: N-terminal GST; dsDNA, one strand shown
T2 sequence: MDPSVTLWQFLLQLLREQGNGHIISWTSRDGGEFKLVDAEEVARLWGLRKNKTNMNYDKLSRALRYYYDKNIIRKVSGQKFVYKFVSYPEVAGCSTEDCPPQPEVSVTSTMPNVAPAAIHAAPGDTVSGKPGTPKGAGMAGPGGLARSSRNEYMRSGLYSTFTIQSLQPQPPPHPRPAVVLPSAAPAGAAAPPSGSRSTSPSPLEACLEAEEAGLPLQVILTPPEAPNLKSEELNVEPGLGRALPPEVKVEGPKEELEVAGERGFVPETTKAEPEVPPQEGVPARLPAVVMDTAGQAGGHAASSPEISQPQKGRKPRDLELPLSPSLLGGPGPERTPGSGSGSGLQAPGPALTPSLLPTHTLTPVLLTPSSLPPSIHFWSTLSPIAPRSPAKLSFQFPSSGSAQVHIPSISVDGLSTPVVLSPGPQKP
Method in brief: as §1

GABPA = target: T3, GABPA (Homo sapiens, UniProt Q06546 1-454); conditions: protein: recombinant; tags: N-terminal GST; dsDNA, one strand shown
T3 sequence: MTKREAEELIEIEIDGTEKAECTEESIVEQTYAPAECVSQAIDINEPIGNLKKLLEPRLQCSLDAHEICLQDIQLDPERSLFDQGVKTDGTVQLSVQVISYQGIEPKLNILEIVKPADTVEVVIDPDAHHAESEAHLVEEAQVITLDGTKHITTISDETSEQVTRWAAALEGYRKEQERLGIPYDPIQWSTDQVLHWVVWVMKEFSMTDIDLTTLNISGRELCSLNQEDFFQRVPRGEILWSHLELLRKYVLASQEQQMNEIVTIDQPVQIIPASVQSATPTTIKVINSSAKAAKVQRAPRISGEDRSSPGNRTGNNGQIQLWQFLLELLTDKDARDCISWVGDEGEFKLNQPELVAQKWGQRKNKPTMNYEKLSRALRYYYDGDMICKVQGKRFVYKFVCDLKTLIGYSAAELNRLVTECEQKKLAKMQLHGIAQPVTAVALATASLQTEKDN
Method in brief: as §1

ERG = target: T4, ERG (Homo sapiens, UniProt P11308 1-479); conditions: protein: recombinant; tags: N-terminal GST; dsDNA, one strand shown
T4 sequence: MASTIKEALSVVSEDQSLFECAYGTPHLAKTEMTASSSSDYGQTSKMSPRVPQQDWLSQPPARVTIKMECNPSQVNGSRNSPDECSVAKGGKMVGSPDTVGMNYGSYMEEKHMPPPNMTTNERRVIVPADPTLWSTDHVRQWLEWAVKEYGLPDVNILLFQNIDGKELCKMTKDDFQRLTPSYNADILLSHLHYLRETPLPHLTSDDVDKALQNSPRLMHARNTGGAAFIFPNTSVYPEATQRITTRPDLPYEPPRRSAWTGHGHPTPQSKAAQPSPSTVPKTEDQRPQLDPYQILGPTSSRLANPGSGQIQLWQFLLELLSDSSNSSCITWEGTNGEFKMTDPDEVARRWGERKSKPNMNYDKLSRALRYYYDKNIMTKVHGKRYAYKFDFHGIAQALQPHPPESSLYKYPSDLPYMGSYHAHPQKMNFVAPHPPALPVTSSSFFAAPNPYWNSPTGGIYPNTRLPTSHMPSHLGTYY
Method in brief: as §1

ELF1 = ELF1 (Homo sapiens, UniProt P32519 1-619); conditions: protein: recombinant; tags: N-terminal GST; dsDNA, one strand shown
Sequence of ELF1 (P32519 whole entry): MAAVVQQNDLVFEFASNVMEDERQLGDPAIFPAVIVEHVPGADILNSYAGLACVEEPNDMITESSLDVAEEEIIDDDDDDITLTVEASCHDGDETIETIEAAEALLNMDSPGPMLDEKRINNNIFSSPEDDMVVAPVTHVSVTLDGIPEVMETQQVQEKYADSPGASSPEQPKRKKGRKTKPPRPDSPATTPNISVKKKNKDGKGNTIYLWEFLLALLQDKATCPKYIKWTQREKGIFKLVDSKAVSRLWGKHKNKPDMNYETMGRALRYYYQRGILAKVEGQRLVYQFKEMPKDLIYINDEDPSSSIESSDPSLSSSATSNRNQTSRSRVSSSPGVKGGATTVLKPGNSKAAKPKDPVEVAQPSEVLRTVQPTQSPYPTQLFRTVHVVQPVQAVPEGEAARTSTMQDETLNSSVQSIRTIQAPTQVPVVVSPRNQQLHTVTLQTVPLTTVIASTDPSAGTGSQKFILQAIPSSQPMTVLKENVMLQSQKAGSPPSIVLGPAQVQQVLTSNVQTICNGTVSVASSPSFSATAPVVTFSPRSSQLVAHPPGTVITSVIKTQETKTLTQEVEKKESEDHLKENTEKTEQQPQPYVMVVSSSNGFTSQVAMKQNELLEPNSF
Method in brief: as §1

EHF = target: T5, EHF (Homo sapiens, UniProt Q9NZC4 1-300); conditions: protein: recombinant; tags: N-terminal GST; dsDNA, one strand shown
T5 sequence: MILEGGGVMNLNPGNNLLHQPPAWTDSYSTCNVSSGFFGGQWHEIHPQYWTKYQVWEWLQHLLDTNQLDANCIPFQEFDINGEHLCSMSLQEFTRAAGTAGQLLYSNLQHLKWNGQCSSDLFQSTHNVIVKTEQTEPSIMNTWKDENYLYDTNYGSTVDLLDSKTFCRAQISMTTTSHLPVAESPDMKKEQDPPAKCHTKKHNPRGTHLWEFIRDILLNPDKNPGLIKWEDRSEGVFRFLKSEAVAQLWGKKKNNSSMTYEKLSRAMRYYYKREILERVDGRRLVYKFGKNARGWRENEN
Method in brief: as §1

SPI1 = SPI1 (Homo sapiens, UniProt P17947 1-270); conditions: protein: recombinant; tags: N-terminal GST; dsDNA, one strand shown
Method in brief: as §1

SPIB = SPIB (Homo sapiens, UniProt Q01892 1-262); conditions: protein: recombinant; tags: N-terminal GST; dsDNA, one strand shown
Sequence of SPIB (Q01892 whole entry): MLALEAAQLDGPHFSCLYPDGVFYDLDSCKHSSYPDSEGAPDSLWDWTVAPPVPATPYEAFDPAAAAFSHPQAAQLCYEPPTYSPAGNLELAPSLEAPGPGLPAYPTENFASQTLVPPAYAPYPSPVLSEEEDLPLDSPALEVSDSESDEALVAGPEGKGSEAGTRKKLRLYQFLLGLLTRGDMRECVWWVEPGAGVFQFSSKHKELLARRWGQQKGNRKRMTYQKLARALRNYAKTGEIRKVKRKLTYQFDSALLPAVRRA
Method in brief: as §1

ELK3 = target: T6, ELK3 (Homo sapiens, UniProt P41970 1-407); conditions: protein: recombinant; tags: N-terminal GST; dsDNA, one strand shown
T6 sequence: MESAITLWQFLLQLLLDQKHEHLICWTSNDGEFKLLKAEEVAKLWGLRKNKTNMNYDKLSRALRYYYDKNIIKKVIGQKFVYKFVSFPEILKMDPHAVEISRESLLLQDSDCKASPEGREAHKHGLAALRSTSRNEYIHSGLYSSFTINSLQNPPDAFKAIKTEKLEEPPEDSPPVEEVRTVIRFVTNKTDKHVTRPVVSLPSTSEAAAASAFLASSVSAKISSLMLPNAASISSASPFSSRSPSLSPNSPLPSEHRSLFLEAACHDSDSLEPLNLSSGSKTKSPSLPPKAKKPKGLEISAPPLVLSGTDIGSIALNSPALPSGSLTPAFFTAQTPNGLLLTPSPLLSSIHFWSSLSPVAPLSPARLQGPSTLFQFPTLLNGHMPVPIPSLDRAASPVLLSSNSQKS
Method in brief: as §1

FEV = target: T7, FEV (Homo sapiens, UniProt Q99581 1-238); conditions: protein: recombinant; tags: N-terminal GST; dsDNA, one strand shown
T7 sequence: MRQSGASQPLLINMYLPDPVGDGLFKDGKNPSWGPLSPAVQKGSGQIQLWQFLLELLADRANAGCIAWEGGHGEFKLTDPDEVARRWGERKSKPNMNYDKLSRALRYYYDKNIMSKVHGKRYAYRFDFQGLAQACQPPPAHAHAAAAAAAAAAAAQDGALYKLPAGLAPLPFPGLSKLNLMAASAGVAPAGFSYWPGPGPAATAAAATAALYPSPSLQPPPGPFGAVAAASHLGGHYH
Method in brief: as §1

ETV5 = ETV5 (Homo sapiens, UniProt P41161 1-510); conditions: protein: recombinant; tags: N-terminal GST; dsDNA, one strand shown
Sequence of ETV5 (P41161 whole entry): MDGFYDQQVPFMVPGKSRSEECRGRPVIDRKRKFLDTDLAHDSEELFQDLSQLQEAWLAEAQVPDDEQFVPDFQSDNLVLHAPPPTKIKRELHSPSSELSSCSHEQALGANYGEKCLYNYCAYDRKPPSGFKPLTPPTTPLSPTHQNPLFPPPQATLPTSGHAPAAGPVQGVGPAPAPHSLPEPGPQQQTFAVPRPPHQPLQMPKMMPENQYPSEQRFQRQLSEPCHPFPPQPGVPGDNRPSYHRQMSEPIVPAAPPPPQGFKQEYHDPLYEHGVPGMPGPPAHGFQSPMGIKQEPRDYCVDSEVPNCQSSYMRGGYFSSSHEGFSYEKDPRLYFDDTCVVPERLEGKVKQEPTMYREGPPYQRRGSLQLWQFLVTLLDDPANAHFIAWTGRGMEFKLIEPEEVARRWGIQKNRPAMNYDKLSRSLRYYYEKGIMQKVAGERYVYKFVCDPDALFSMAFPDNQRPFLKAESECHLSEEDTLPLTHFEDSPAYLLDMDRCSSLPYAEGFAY
Method in brief: as §1

HSF1 = HSF1 (Homo sapiens, UniProt Q00613 1-529); conditions: protein: recombinant; tags: N-terminal GST; chain copies: 3; dsDNA, one strand shown
Sequence of HSF1 (Q00613 whole entry): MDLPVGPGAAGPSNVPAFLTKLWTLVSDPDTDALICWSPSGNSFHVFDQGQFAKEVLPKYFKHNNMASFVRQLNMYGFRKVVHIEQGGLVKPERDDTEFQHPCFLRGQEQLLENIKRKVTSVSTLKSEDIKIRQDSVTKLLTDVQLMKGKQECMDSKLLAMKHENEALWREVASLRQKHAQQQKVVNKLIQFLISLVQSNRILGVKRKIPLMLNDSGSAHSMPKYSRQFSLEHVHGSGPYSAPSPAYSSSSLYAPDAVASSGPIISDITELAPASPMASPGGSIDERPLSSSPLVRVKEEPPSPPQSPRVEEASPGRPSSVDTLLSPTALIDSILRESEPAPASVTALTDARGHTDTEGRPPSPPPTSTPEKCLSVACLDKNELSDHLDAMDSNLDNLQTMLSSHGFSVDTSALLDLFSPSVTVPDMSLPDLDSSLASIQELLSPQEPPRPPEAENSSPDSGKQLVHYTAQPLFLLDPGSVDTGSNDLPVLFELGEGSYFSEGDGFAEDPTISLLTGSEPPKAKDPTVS
Method in brief: as §1

SPIC = target: T8, SPIC (Homo sapiens, UniProt Q8N5J4 1-248); conditions: protein: recombinant; tags: N-terminal GST; dsDNA, one strand shown
T8 sequence: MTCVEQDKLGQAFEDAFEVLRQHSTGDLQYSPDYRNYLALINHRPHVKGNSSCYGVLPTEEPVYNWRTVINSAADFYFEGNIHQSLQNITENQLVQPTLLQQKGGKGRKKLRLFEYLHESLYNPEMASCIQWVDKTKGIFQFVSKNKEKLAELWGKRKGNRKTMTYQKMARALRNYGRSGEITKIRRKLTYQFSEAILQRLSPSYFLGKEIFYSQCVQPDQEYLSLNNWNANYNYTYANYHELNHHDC
Method in brief: as §1

ELF4 = ELF4 (Homo sapiens, UniProt Q99607 1-663); conditions: protein: recombinant; tags: N-terminal GST; dsDNA, one strand shown
Sequence of ELF4 (Q99607 whole entry): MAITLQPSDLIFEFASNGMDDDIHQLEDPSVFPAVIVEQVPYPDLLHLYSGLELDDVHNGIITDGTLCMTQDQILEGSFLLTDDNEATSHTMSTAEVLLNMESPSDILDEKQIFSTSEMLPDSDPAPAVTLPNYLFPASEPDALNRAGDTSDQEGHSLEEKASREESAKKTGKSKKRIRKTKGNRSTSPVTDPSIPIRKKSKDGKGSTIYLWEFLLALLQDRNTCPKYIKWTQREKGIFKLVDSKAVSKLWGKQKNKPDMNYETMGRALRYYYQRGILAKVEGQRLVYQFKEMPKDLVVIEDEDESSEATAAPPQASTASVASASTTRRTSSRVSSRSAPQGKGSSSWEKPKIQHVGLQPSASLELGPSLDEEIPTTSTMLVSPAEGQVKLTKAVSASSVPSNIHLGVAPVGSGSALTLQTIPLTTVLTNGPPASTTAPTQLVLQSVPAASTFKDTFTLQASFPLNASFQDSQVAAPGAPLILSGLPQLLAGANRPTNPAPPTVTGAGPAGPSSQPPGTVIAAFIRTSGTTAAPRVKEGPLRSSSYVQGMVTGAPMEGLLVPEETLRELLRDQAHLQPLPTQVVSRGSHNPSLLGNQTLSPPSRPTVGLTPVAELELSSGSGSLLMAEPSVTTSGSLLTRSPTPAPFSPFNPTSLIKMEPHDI
Method in brief: as §1

ELK4 = target: T9, ELK4 (Homo sapiens, UniProt P28324-2 1-405); conditions: protein: recombinant; tags: N-terminal GST; dsDNA, one strand shown
T9 sequence: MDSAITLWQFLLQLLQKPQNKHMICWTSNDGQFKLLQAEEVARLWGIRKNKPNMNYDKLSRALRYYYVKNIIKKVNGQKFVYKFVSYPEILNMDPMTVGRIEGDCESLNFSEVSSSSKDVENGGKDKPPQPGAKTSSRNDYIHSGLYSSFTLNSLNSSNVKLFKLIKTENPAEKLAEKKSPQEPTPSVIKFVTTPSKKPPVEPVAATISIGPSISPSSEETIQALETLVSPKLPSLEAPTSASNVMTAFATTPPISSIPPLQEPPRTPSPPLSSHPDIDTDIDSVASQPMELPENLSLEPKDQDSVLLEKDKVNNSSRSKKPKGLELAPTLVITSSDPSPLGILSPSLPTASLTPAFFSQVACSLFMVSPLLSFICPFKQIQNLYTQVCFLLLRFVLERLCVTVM
Method in brief: as §1

ETV2 = target: T10, ETV2 (Homo sapiens, UniProt O00321 1-342); conditions: protein: recombinant; tags: N-terminal GST; dsDNA, one strand shown
T10 sequence: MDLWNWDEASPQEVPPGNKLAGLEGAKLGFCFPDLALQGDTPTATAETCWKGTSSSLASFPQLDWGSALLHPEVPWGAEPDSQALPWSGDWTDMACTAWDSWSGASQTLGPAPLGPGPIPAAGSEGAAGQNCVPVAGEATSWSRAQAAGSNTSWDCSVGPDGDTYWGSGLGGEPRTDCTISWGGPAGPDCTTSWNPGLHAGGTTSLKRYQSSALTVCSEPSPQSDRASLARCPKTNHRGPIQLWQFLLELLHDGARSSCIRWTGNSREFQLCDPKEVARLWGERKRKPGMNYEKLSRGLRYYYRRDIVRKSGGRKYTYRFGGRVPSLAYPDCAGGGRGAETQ
Method in brief: as §1

ELF3 = target: T11, ELF3 (Homo sapiens, UniProt P78545 1-371); conditions: protein: recombinant; tags: N-terminal GST; dsDNA, one strand shown
T11 sequence: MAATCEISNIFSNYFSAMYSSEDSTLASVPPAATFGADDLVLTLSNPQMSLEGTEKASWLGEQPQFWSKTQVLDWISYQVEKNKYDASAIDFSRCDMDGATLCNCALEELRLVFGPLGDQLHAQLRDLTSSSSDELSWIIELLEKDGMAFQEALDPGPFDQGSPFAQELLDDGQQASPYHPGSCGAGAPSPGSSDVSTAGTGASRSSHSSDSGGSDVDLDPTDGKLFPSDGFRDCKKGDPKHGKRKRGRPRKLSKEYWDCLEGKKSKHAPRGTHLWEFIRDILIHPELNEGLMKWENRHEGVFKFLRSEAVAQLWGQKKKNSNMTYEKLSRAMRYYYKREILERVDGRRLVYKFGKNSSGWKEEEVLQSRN
Method in brief: as §1

CRX = CRX (Homo sapiens, UniProt O43186 1-299); conditions: protein: recombinant; tags: N-terminal GST; dsDNA, one strand shown
Sequence of CRX (O43186 whole entry): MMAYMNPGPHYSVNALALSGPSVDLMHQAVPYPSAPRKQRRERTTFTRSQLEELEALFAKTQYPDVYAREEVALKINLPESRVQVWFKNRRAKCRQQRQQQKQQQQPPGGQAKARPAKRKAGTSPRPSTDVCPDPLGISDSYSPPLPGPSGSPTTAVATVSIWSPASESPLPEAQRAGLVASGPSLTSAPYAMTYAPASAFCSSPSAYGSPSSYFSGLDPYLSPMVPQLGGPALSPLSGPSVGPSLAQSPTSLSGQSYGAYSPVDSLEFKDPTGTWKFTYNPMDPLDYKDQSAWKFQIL
Method in brief: as §1

ETV1 = ETV1 (Homo sapiens, UniProt P50549 1-477); conditions: protein: recombinant; tags: N-terminal GST; dsDNA, one strand shown
Sequence of ETV1 (P50549 whole entry): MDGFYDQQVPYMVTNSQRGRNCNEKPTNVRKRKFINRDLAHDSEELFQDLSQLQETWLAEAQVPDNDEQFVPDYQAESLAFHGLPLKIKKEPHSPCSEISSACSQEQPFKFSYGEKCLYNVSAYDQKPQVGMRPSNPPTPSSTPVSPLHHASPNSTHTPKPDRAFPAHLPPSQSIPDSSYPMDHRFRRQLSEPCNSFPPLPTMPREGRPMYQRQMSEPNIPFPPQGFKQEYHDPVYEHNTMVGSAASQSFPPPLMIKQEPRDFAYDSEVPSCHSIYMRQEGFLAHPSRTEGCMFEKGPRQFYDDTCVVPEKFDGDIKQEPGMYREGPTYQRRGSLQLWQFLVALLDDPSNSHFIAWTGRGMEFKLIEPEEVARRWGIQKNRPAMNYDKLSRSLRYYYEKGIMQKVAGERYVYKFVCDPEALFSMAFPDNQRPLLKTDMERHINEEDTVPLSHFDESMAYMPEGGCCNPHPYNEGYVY
Method in brief: as §1

With AATTCG the binding signal (FLI1) was 1.29 fold enrichment (6-mer frequency, TF over GST control), the binding signal (ELK1) was 1.26 fold enrichment (6-mer frequency, TF over GST control) and the binding signal (GABPA) was 1.24 fold enrichment (6-mer frequency, TF over GST control). For the same sequence, the binding signal (ERG) was 1.3 fold enrichment (6-mer frequency, TF over GST control), the binding signal (ELF1) was 1.29 fold enrichment (6-mer frequency, TF over GST control) and the binding signal (EHF) was 1.23 fold enrichment (6-mer frequency, TF over GST control). For the same sequence, the binding signal (SPI1) was 1.13 fold enrichment (6-mer frequency, TF over GST control), the binding signal (SPIB) was 1.38 fold enrichment (6-mer frequency, TF over GST control) and the binding signal (ELK3) was 1.29 fold enrichment (6-mer frequency, TF over GST control). For the same sequence, the binding signal (FEV) was 1.26 fold enrichment (6-mer frequency, TF over GST control), the binding signal (ETV5) was 1.31 fold enrichment (6-mer frequency, TF over GST control) and the binding signal (HSF1) was 1.76 fold enrichment (6-mer frequency, TF over GST control). The binding signal (SPIC) was 1.43 fold enrichment (6-mer frequency, TF over GST control), the binding signal (ELF4) was 1.26 fold enrichment (6-mer frequency, TF over GST control) and the binding signal (ELK4) was 1.23 fold enrichment (6-mer frequency, TF over GST control). For the same sequence, the binding signal (ETV2) was 1.19 fold enrichment (6-mer frequency, TF over GST control), the binding signal (ELF3) was 1.3 fold enrichment (6-mer frequency, TF over GST control) and the binding signal (CRX) was 1.57 fold enrichment (6-mer frequency, TF over GST control). The binding signal (ETV1) was 1.18 fold enrichment (6-mer frequency, TF over GST control).

From article PMC7862700, “An all-to-all approach to the identification of sequence-specific readers for epigenetic DNA modifications on cytosine”
